Records with an inconclusive call do not appear. Active and inactive are the calls of the source. The calls were made as follows, unless noted: active = hit-call score of the fitted dose curve at least 0.9, where 1 is the maximum; inactive = score below 0.9.
Key:
[1] = read-out: Monokine induced gamma interferon (MIG), CXCL9 (gene 4283); assay: BSK_SAg_MIG: BioMAP Diversity Plus: SAg Assay for Monokine induced gamma interferon (MIG) Biomarker Activity (AID 2283092); conditions: primary human HUVEC with PBMC; actives raise or lower the signal
Method in brief: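 HUVEC plus human PBMC co-culture, chemicals dosed and MIG (CXCL9) quantified by ELISA at 24 h. Bidirectional curve fitting against DMSO as negative control and baseline, so both gain and loss of signal count as activity.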

[2] = BSK_SAg_PBMCCytotoxicity: PBMC Cytotoxicity Assessment in the BioMAP Diversity Plus: SAg Assay (AID 2283093); conditions: primary human HUVEC with PBMC;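 also: fitted both ways against DMSO so a hit may be loss or gain of signal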;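 as to AC50: PBMC superantigen activated with SEB plus TSST-1 one hour after compound addition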
Method in brief: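 PBMC viability by Alamar Blue reduction, fluorescence read at 546/580 nm after 6 h dye exposure. Cells were dosed 1 h before SEB plus TSST-1 activation (20 ng/mL final each), then held 90 h; endothelial/PBMC human co-culture.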

[3] = read-out: Interleukin-8 (IL8), CXCL8 (gene 3576); assay: BSK_SAg_IL8: BioMAP Diversity Plus: SAg Assay for Interleukin-8 (IL8) Biomarker Activity (AID 2283094); conditions: primary human HUVEC with PBMC; actives raise or lower the signal
Method in brief: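 Chemicals were dosed onto a human endothelial–PBMC co-culture, and IL-8 was quantified by ELISA after 24 h. Both increases and decreases were fitted relative to DMSO.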

[4] = BSK_SAg_Proliferation: Cell Proliferation Assessment in the BioMAP Diversity Plus: SAg Assay (AID 2283095); conditions: primary human HUVEC with PBMC;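 also: relative cell number as total protein by SRB absorbance in sub-confluent culture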
Method in brief: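 Absorbance of sulforhodamine B at 560 nm reports total protein in a human vascular endothelial/PBMC co-culture after 96 h chemical exposure. Gain or loss of signal is fitted in both directions against DMSO.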

[5] = BSK_SAg_SRB: Viability Assessment in the BioMAP Diversity Plus: SAg Assay (AID 2283096); conditions: primary human HUVEC with PBMC;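 also: cells read one day after compound addition; hits may be either gain or loss of signal compared with DMSO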
Method in brief: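 Compounds were added to a human vascular co-culture of umbilical vein endothelium and PBMC. After 24 h, parallel cultures were fixed with 10% TCA, stained with 0.1% sulforhodamine B and read at 560 nm. Gain or loss of signal was fitted relative to DMSO.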

[6] = target: human CYP2B6, CYP2B6 (gene 1555) (UniProt P20813); assay: NVS_ADME_hCYP2B6: NovaScreen (NVS) CYP450-related Enzyme Activity (ADME) Assay for human CYP2B6 (AID 2283101; active = hit-call score of the fitted dose curve at least 0.9, where 1 is the maximum)
Sequence of human CYP2B6, CYP2B6 (gene 1555) (P20813 whole entry, looked up): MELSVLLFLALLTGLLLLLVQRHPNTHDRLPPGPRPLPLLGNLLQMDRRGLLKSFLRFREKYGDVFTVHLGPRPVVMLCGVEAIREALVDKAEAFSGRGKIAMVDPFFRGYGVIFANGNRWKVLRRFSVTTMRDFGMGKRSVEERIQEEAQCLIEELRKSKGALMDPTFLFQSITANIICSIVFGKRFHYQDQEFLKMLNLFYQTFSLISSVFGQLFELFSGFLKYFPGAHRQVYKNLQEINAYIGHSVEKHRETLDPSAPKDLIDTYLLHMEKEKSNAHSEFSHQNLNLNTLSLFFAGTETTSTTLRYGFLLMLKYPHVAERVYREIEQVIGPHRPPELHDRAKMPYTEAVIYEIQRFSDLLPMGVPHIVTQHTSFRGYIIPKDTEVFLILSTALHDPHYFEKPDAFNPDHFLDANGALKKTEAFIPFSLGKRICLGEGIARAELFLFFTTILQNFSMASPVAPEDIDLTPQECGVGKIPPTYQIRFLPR
Method in brief: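 Recombinant human CYP2B6 with fluorogenic substrate, read by fluorescence intensity 1 h after dosing. Primary screen in duplicate at 10 uM, actives followed in concentration series; signal loss relative to acetonitrile control.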

[7] = target: human CYP1A2, CYP1A2 (gene 1544) (UniProt P05177); assay: NVS_ADME_hCYP1A2: NovaScreen (NVS) CYP450-related Enzyme Activity (ADME) Assay for human CYP1A2 (AID 2283102; active = hit-call score of the fitted dose curve at least 0.9, where 1 is the maximum;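 as to AC50: potency for inhibition since loss of fluorescence marks reduced CYP1A2 activity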)
Sequence of human CYP1A2, CYP1A2 (gene 1544) (P05177 whole entry, looked up): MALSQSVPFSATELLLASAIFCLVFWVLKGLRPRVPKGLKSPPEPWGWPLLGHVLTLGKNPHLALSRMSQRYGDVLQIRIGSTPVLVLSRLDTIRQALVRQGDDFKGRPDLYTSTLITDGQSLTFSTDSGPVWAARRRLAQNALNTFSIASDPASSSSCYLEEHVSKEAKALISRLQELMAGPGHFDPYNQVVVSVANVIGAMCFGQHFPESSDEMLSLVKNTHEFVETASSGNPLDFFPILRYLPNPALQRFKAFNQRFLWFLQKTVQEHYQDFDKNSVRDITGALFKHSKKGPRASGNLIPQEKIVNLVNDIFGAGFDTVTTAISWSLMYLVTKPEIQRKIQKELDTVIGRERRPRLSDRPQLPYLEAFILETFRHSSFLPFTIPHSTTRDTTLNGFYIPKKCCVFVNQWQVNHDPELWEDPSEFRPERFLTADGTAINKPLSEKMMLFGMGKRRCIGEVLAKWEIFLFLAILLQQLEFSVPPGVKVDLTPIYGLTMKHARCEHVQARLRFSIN
Method in brief: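 rec. hCYP1A2 (insect cells), cell-free; fluorogenic substrate; 0.5 h; FI read. Baseline = acetonitrile; signal loss = inhibition. 10 uM duplicate primary → conc. series for actives.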

[8] = target: Cytochrome P450 3A4 (Homo sapiens) (UniProt P08684); assay: NVS_ADME_hCYP3A4: NovaScreen (NVS) CYP450-related Enzyme Activity (ADME) Assay for human CYP3A4 (AID 2283110; active = hit-call score of the fitted dose curve at least 0.9, where 1 is the maximum)
Sequence of Cytochrome P450 3A4 (Homo sapiens) (P08684 whole entry, looked up): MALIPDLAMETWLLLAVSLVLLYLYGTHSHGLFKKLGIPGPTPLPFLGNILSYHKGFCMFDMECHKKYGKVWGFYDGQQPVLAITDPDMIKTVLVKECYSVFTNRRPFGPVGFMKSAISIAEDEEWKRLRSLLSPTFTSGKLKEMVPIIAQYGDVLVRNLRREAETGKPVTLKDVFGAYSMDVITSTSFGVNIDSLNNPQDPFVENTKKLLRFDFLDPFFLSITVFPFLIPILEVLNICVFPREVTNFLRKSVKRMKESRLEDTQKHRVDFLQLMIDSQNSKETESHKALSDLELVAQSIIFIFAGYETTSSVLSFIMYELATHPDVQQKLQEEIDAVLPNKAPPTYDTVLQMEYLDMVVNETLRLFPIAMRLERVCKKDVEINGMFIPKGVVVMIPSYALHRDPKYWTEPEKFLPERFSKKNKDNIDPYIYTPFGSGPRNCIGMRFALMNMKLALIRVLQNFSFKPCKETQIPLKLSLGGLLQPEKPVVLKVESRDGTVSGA
Method in brief: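 Recombinant CYP3A4 from insect cells, fluorescence enzyme read-out, 0.33 h after chemical addition. Acetonitrile = negative control/baseline. Primary HTS: 10 uM in duplicate; actives re-tested in concentration series.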

[9] = target: Cytochrome P450 2C19 (Homo sapiens) (UniProt P33261); assay: NVS_ADME_hCYP2C19: NovaScreen (NVS) CYP450-related Enzyme Activity (ADME) Assay for human CYP2C19 (AID 2283113; active = hit-call score of the fitted dose curve at least 0.9, where 1 is the maximum;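 also: potency for inhibition seen as loss of fluorescent signal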)
Method in brief: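 Fluorescence intensity was measured 1 hour after chemicals were added to insect-cell-derived recombinant CYP2C19 with fluorogenic substrate. Decreased signal versus acetonitrile control was taken as reduced enzyme activity; initial testing used 10 uM in duplicate.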

[10] = target: human CYP1A1, CYP1A1 (gene 1543) (UniProt P04798); assay: NVS_ADME_hCYP1A1: NovaScreen (NVS) CYP450-related Enzyme Activity (ADME) Assay for human CYP1A1 (AID 2283100; active = hit-call score of the fitted dose curve at least 0.9, where 1 is the maximum)
Sequence of human CYP1A1, CYP1A1 (gene 1543) (P04798 whole entry, looked up): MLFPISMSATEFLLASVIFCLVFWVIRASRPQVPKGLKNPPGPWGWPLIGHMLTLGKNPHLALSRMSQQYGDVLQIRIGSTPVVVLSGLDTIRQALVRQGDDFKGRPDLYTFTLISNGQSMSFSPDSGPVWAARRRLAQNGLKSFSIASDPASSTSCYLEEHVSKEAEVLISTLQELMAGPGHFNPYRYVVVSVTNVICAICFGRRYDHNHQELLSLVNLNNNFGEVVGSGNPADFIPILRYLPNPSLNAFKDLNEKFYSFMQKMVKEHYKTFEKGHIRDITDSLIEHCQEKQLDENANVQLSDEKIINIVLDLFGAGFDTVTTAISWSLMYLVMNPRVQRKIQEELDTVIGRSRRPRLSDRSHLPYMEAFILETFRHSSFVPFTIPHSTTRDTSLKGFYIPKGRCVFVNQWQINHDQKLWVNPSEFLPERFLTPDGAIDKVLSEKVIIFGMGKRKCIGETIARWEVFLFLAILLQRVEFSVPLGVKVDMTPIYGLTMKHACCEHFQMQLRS
Method in brief: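 Recombinant hCYP1A1 + fluorogenic substrate, cell-free; 1 h; fluorescence read. Single-point 10 uM (duplicate) → concentration series, max 20 uM. Acetonitrile negative control.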

[11] = target: human CYP2D6, CYP2D6 (gene 1565) (UniProt P10635); assay: NVS_ADME_hCYP2D6: NovaScreen (NVS) CYP450-related Enzyme Activity (ADME) Assay for human CYP2D6 (AID 2283107; active = hit-call score of the fitted dose curve at least 0.9, where 1 is the maximum)
Sequence of human CYP2D6, CYP2D6 (gene 1565) (P10635 whole entry, looked up): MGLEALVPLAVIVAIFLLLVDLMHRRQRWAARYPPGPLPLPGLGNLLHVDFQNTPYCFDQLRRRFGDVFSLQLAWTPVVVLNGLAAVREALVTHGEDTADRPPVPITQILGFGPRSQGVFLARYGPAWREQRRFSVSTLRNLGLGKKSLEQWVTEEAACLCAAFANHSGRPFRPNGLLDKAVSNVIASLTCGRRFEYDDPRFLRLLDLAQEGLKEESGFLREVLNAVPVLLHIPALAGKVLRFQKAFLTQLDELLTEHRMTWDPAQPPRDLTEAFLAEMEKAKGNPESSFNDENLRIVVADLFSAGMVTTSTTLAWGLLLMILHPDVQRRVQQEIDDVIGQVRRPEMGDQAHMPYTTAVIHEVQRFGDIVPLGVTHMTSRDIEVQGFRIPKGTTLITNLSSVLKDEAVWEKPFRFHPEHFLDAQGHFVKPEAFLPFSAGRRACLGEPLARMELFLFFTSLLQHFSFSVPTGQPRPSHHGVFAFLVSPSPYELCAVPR
Method in brief: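 Insect-cell recombinant enzyme + fluorogenic substrate, cell-free; 1 h incubation; fluorescence intensity readout. Acetonitrile = neg. ctrl/baseline. Single-point 10 uM, duplicate; follow-up concentration series.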

[12] = target: human CYP2C9, CYP2C9 (gene 1559) (UniProt P11712); assay: NVS_ADME_hCYP2C9: NovaScreen (NVS) CYP450-related Enzyme Activity (ADME) Assay for human CYP2C9 (AID 2283108; active = hit-call score of the fitted dose curve at least 0.9, where 1 is the maximum)
Sequence of human CYP2C9, CYP2C9 (gene 1559) (P11712 whole entry, looked up): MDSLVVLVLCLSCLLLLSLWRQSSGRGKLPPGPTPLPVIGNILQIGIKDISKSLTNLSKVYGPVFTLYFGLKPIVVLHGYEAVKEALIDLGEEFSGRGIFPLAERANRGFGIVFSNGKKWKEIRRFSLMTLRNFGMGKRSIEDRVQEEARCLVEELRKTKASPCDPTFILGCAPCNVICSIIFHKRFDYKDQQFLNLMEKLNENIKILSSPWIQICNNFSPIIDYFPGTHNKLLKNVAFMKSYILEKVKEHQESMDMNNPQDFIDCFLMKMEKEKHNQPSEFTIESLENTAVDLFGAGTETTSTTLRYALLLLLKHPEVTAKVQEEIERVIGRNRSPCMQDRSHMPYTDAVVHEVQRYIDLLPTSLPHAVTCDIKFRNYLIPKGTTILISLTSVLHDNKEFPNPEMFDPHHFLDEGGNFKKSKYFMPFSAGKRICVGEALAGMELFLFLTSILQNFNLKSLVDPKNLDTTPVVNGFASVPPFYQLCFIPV
Method in brief: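 Recombinant human CYP2C9 expressed in SF9 cells, fluorogenic substrate, fluorescence read 0.75 h after dosing. Chemicals first run in duplicate at 10 uM, with actives followed in concentration series; loss of signal versus acetonitrile baseline.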

[13] = target: human AKT serine/threonine Kinase 2 (AKT2), AKT2 (gene 208) (UniProt P31751); assay: NVS_ENZ_hAKT2: NovaScreen (NVS) Enzymatic Assay for human AKT serine/threonine Kinase 2 (AKT2) (AID 2283141; active = hit-call score of the fitted dose curve at least 0.9, where 1 is the maximum)
Sequence of human AKT serine/threonine Kinase 2 (AKT2), AKT2 (gene 208) (P31751 whole entry, looked up): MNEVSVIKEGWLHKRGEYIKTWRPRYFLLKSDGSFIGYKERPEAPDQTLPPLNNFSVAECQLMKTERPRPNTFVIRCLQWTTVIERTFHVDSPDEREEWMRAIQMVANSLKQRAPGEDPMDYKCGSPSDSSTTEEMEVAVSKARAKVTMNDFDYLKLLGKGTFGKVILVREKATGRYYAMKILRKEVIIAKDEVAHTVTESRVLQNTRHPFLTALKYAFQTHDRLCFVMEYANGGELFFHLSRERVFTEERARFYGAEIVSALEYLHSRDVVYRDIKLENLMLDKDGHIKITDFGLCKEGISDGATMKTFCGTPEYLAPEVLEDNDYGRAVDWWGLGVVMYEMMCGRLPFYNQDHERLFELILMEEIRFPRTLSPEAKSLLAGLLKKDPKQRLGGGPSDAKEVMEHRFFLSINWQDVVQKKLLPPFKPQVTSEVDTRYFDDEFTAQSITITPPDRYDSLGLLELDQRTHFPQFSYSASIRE
Method in brief: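 Cell-free fluorescence/electrophoretic mobility shift readout of recombinant human AKT2 activity, 1 h after chemical dosing. Duplicate primary screen at 25 uM, then singleton concentration-response up to 50 uM; loss of signal versus DMSO baseline.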

[14] = target: human AKT serine/threonine Kinase 1 (AKT1), AKT1 (gene 207) (UniProt P31749); assay: NVS_ENZ_hAKT1: NovaScreen (NVS) Enzymatic Assay for human AKT serine/threonine Kinase 1 (AKT1) (AID 2283138; active = hit-call score of the fitted dose curve at least 0.9, where 1 is the maximum)
Sequence of human AKT serine/threonine Kinase 1 (AKT1), AKT1 (gene 207) (P31749 whole entry, looked up): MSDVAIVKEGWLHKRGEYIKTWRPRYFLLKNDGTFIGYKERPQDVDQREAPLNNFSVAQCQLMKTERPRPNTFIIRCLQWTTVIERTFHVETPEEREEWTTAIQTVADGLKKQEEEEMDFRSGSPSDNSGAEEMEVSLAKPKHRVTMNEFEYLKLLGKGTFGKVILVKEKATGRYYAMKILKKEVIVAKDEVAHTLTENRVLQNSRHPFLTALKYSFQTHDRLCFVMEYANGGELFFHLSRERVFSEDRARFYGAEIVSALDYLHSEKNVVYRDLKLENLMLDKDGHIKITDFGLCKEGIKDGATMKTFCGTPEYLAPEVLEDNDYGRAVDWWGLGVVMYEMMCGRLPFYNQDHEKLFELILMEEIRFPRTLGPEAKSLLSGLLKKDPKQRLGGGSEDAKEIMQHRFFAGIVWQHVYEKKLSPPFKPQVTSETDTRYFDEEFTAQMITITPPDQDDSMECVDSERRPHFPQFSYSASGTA
Method in brief: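 Compounds were first tested in duplicate at 25 uM, and those passing a threshold such as 30% inhibition were run in concentration-response to a maximum of 50 uM. Enzyme activity was measured after 1 h by fluorescence following substrate/product mobility-shift separation.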

[15] = target: human Acid Phosphatase 1 (ACP1), ACP1 (gene 52) (UniProt P24666); assay: NVS_ENZ_hACP1: NovaScreen (NVS) Enzymatic Assay for human Acid Phosphatase 1 (ACP1) (AID 2283136; active = hit-call score of the fitted dose curve at least 0.9, where 1 is the maximum)
Sequence of human Acid Phosphatase 1 (ACP1), ACP1 (gene 52) (P24666 whole entry, looked up): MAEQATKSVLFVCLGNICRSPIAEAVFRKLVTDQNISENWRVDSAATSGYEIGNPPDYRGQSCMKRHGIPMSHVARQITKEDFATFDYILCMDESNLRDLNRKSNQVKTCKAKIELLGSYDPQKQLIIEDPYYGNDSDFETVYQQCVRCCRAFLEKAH
Method in brief: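 Cell-free fluorescence read-out of phosphatase activity, substrate and product separated by mobility shift, taken 1.5 h after compound addition; protein produced in Sf9. Single 25 uM duplicate screen, followed by concentration series for actives, scored as signal loss relative to DMSO.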

[16] = target: human Beta-secretase (BACE), BACE1 (gene 23621) (UniProt P56817); assay: NVS_ENZ_hBACE: NovaScreen (NVS) Enzymatic Assay for human Beta-secretase (BACE) (AID 2283140; active = hit-call score of the fitted dose curve at least 0.9, where 1 is the maximum;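 also: hits are inhibitors that reduce fluorescent substrate signal versus DMSO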)
Sequence of human Beta-secretase (BACE), BACE1 (gene 23621) (P56817 whole entry, looked up): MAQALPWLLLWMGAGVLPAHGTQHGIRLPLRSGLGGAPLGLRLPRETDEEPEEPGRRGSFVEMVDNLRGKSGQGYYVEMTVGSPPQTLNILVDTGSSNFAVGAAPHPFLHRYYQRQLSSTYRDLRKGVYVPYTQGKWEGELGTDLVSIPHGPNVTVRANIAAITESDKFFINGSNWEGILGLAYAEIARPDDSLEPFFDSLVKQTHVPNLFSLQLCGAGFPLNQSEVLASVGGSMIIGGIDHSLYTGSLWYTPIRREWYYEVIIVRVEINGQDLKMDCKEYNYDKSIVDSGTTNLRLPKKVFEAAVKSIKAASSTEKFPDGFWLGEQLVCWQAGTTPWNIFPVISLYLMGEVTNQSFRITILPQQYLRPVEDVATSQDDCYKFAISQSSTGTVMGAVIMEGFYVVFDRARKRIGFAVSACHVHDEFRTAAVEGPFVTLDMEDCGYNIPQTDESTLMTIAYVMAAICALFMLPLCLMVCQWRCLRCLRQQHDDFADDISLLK
Method in brief: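 Fluorescence intensity read-out of protease activity defines this endpoint; signal loss relative to DMSO baseline marks inhibition. Recombinant enzyme from SF9 cells, cell-free format, 1 h exposure. Single-concentration duplicate screen (25 uM) precedes concentration-series follow-up.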

[17] = target: human Caspase 5 (CASP5), CASP5 (gene 838) (UniProt P51878); assay: NVS_ENZ_hCASP5: NovaScreen (NVS) Enzymatic Assay for human Caspase 5 (CASP5) (AID 2283137; active = hit-call score of the fitted dose curve at least 0.9, where 1 is the maximum)
Method in brief: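 Chemicals were first tested in duplicate at 25 uM against recombinant caspase 5 from E. coli. Activity was read by fluorescence intensity 2 hours after dosing. Those passing a preset inhibition threshold were retested in singleton concentration-response up to 50 uM.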

In the case of `O=[N+]([O-])C(CO)(CO)CO`, the outcome [1] is reported as “inactive”, the outcome [2] is reported as “inactive” and the outcome [3] is reported as “inactive”. The AC50 [4] was 17.8 µM (active) and the outcome [5] was “inactive”.

In the case of `C=CCOC(=O)c1ccccc1C(=O)OCC=C`, the outcome [1] is reported as “inactive”, the outcome [2] is reported as “inactive” and the outcome [3] is reported as “inactive”. The outcome [4] was “inactive”, the outcome [5] was “inactive” and the AC50 [6] was 7.79 µM (active). The AC50 [7] was 3.03 µM (active), the AC50 [8] was 6.19 µM (active) and the AC50 [9] was 2.99 µM (active).

With `COCCOCCOC` the outcome [1] was “inactive”, the outcome [2] was “inactive” and the outcome [3] was “inactive”. The outcome [4] was “inactive” and the outcome [5] was “inactive”.

For `CCOc1ccc2c(c1)C(C)=CC(C)(C)N2`, the outcome [1] was “inactive”, the AC50 [2] was 10.1 µM (active) and the outcome [3] was “inactive”. For the same compound, the AC50 [4] was 24.8 µM (active), the outcome [5] was “inactive” and the outcome [10] was “inactive”. For the same compound, the AC50 [6] was 11.6 µM (active), the outcome [7] was “inactive” and the AC50 [11] was 3.51 µM (active). For the same compound, the AC50 [12] was 10 µM (active).

In the case of `CCCCCCC(=O)OCC`, the outcome [1] is reported as “inactive”, the outcome [2] is reported as “inactive” and the outcome [3] is reported as “inactive”. For the same compound, the outcome [4] was “inactive”, the outcome [5] was “inactive” and the outcome [11] was “inactive”. The AC50 [12] was 14.8 µM (active).

In the case of `COc1ccc2c(c1)c(CC(=O)O)c(C)n2C(=O)c1ccc(Cl)cc1`, the outcome [1] is reported as “inactive”, the outcome [2] is reported as “inactive” and the outcome [3] is reported as “inactive”. For the same compound, the outcome [4] was “inactive”, the outcome [5] was “inactive” and the outcome [6] was “inactive”. For the same compound, the AC50 [8] was 10 µM (active).

In the case of `Cc1ccc(Cl)cc1`, the outcome [1] is reported as “inactive”, the outcome [2] is reported as “inactive” and the outcome [3] is reported as “inactive”. For the same compound, the outcome [4] was “inactive” and the outcome [5] was “inactive”.

With `C[C@]12C=CC(=O)C=C1CC[C@@H]1[C@@H]2C(=O)C[C@@]2(C)[C@H]1CC[C@]2(O)C(=O)CO` the outcome [1] was “inactive”, the outcome [2] was “inactive” and the outcome [3] was “inactive”. The outcome [4] was “inactive” and the outcome [5] was “inactive”.

With `CCOC(=O)CCC(=O)OCC` the outcome [1] was “inactive”, the outcome [2] was “inactive” and the outcome [3] was “inactive”. The outcome [4] was “inactive”, the outcome [5] was “inactive” and the outcome [6] was “inactive”. For the same compound, the outcome [7] was “inactive”, the outcome [11] was “inactive” and the outcome [12] was “inactive”. For the same compound, the AC50 [9] was 15.4 µM (active) and the outcome [13] was “inactive”.

For `Cc1ccc(C)c(C)c1`, the outcome [1] was “inactive”, the outcome [2] was “inactive” and the outcome [3] was “inactive”. For the same compound, the outcome [4] was “inactive” and the outcome [5] was “inactive”.

For `O=C(N[C@@H](Cc1ccccc1)[C@@H](O)C(=O)N1C[C@@H](O)[C@@H](O)C1)c1cc2cc(Cl)ccc2[nH]1`, the outcome [1] was “inactive”, the outcome [2] was “inactive” and the outcome [3] was “inactive”. For the same compound, the outcome [4] was “inactive”, the outcome [5] was “inactive” and the outcome [7] was “inactive”.

For `CC(=O)C(C)=CC1C(C)=CCCC1(C)C` (configuration not stated), the outcome [1] was “inactive”, the outcome [2] was “inactive” and the outcome [3] was “inactive”. For the same compound, the outcome [4] was “inactive”, the outcome [5] was “inactive” and the outcome [14] was “inactive”.

With `O=c1c(O)c(-c2ccc(O)c(O)c2)oc2cc(O)cc(O)c12` the outcome [1] was “inactive”, the AC50 [2] was 13 µM (active) and the outcome [3] was “inactive”. For the same compound, the AC50 [4] was 28.6 µM (active), the AC50 [5] was 31 µM (active) and the outcome [13] was “inactive”.

In the case of `Nc1nc(N)c2nc(CNc3ccc(C(=O)N[C@@H](CCC(=O)O)C(=O)O)cc3)cnc2n1`, the outcome [1] is reported as “inactive”, the outcome [2] is reported as “inactive” and the outcome [3] is reported as “inactive”. For the same compound, the AC50 [4] was 3.22 µM (active), the outcome [5] was “inactive” and the AC50 [12] was 12.3 µM (active).

For `Cc1cccc([N+](=O)[O-])c1C`, the outcome [1] was “inactive”, the outcome [2] was “inactive” and the outcome [3] was “inactive”. The outcome [4] was “inactive”, the outcome [5] was “inactive” and the AC50 [9] was 18.6 µM (active).

With `NCCO` the outcome [1] was “inactive”, the outcome [2] was “inactive” and the outcome [3] was “inactive”. For the same compound, the outcome [4] was “inactive”, the outcome [5] was “inactive” and the outcome [8] was “inactive”. The outcome [15] was “inactive” and the outcome [14] was “inactive”.

In the case of `CCCCCCCCCCCCCCCC`, the outcome [1] is reported as “inactive”, the outcome [2] is reported as “inactive” and the outcome [3] is reported as “inactive”. For the same compound, the outcome [4] was “inactive”, the outcome [5] was “inactive” and the outcome [14] was “inactive”.

With `CCCCCCCCCCCC(=O)OC` the outcome [1] was “inactive”, the AC50 [2] was 20 µM (active) and the outcome [3] was “inactive”. For the same compound, the outcome [4] was “inactive”, the outcome [5] was “inactive” and the outcome [14] was “inactive”.

With `CCOC(=O)C(C)(C)Oc1ccc(Cl)cc1` the outcome [1] was “inactive”, the outcome [2] was “inactive” and the outcome [3] was “inactive”. For the same compound, the outcome [4] was “inactive”, the outcome [5] was “inactive” and the outcome [15] was “inactive”. For the same compound, the outcome [16] was “inactive”.

For `COc1ccc(C)cc1N`, the outcome [1] was “inactive”, the outcome [2] was “inactive” and the outcome [3] was “inactive”. The outcome [4] was “inactive”, the outcome [5] was “inactive” and the outcome [17] was “inactive”.

Source: PubChem BioAssay (EPA / NIEHS)
